# Measurements reported in the supplement of paper PMC10849652.
# Of roughly 8,800 targets only a part is listed; those with a hit were picked by preference. About 0.5% of all pairs of compound and target were hits. A number with no mark means an inactive call.
# Compound: C1=CC=C(C=C1)[C@H](COC2=CC3=C(C=C2)NC(=O)N3)NC(=O)C4=CC=CN(C4=O)CC5=CC(=C(C=C5)F)F
# Experiment: log2 fold change, soluble protein after heating vs DMSO (PISA); higher = thermal stabilisation; K562 lysate, 10 uM; active = over 0.2 and 3.5 SD of the protein, either way, in both replicates (recomputed)
# Procedure, shortened: (§1)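 Log-two fold change in thermal stability relative to solvent controls is reported from duplicates. For each sample, crude K562 extract from dounce-homogenised pellets in PBS pH 7.4 with 1 mM MgCl2, at 1 mg/mL protein, was treated with 10 μM compound for 30 min. Aliquots heated for 3 min across 48°C-58°C were pooled, brought to 0.5% NP-40 at 4°C and cleared at 21,000xg for 90 min. The supernatant was quantified by TMTpro 16plex LC-MS/MS with channel sums equalised.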
# UniProt P50570, sequence (P50570 whole entry, looked up): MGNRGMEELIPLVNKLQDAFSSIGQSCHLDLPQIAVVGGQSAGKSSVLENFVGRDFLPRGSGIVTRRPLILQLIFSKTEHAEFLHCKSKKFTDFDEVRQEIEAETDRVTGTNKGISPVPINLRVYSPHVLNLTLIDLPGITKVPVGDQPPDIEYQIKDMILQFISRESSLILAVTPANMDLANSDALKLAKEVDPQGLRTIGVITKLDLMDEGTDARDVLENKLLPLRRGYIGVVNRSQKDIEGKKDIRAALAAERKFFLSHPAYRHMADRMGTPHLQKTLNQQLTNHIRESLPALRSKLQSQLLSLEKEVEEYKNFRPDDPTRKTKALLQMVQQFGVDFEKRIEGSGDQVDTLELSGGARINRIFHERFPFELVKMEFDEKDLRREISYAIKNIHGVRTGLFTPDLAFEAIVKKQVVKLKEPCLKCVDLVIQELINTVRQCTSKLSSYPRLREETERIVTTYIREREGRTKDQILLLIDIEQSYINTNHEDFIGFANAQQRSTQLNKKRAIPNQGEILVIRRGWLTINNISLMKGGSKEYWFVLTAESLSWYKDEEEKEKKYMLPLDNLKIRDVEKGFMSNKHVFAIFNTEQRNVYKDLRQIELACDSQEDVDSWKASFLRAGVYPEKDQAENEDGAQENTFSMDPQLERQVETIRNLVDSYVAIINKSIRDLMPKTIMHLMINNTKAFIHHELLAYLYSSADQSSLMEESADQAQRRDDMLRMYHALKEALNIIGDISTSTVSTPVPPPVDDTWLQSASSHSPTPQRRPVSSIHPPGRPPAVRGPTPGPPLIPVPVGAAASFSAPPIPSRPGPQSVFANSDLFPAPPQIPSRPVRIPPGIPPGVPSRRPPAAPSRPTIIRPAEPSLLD
# UniProt Q9H467, sequence (Q9H467 whole entry, looked up): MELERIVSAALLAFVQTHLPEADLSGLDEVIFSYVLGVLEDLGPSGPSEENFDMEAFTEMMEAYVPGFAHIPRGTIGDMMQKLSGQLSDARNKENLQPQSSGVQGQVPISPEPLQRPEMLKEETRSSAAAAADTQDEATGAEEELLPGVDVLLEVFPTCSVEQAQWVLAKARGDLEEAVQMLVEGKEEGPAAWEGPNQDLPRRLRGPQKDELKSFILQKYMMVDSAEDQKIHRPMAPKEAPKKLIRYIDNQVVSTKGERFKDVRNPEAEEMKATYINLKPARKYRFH
# UniProt Q9NSV4, sequence (Q9NSV4 whole entry, looked up): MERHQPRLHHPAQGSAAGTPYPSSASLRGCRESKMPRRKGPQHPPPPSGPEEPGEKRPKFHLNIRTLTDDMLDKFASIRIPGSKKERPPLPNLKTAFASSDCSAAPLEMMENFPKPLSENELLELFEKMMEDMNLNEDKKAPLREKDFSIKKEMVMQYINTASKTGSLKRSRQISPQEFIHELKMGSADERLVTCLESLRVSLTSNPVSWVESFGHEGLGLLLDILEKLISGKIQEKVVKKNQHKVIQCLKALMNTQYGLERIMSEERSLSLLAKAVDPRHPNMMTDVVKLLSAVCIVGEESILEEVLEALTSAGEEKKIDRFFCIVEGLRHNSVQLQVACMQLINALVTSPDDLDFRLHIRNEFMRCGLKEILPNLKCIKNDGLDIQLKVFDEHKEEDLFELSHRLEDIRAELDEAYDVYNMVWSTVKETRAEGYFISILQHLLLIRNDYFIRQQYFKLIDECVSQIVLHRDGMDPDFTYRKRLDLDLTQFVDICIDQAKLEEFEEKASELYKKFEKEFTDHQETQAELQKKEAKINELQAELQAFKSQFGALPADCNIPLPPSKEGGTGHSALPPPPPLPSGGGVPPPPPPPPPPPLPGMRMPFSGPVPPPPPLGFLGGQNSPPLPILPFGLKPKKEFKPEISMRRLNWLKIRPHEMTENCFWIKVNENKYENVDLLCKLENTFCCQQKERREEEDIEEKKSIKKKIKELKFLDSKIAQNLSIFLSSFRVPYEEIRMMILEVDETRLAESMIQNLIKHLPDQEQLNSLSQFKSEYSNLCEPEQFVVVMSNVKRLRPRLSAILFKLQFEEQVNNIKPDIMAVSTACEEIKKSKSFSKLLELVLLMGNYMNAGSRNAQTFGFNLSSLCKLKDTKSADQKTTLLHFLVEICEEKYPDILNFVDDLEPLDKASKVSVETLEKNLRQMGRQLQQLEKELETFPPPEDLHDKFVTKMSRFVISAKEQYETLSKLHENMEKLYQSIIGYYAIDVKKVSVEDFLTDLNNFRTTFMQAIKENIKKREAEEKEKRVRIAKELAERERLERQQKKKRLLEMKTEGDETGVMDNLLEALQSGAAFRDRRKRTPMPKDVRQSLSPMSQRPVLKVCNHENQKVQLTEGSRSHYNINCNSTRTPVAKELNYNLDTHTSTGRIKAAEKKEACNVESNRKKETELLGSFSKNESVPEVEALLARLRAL
# UniProt P39880, sequence (P39880 whole entry, looked up): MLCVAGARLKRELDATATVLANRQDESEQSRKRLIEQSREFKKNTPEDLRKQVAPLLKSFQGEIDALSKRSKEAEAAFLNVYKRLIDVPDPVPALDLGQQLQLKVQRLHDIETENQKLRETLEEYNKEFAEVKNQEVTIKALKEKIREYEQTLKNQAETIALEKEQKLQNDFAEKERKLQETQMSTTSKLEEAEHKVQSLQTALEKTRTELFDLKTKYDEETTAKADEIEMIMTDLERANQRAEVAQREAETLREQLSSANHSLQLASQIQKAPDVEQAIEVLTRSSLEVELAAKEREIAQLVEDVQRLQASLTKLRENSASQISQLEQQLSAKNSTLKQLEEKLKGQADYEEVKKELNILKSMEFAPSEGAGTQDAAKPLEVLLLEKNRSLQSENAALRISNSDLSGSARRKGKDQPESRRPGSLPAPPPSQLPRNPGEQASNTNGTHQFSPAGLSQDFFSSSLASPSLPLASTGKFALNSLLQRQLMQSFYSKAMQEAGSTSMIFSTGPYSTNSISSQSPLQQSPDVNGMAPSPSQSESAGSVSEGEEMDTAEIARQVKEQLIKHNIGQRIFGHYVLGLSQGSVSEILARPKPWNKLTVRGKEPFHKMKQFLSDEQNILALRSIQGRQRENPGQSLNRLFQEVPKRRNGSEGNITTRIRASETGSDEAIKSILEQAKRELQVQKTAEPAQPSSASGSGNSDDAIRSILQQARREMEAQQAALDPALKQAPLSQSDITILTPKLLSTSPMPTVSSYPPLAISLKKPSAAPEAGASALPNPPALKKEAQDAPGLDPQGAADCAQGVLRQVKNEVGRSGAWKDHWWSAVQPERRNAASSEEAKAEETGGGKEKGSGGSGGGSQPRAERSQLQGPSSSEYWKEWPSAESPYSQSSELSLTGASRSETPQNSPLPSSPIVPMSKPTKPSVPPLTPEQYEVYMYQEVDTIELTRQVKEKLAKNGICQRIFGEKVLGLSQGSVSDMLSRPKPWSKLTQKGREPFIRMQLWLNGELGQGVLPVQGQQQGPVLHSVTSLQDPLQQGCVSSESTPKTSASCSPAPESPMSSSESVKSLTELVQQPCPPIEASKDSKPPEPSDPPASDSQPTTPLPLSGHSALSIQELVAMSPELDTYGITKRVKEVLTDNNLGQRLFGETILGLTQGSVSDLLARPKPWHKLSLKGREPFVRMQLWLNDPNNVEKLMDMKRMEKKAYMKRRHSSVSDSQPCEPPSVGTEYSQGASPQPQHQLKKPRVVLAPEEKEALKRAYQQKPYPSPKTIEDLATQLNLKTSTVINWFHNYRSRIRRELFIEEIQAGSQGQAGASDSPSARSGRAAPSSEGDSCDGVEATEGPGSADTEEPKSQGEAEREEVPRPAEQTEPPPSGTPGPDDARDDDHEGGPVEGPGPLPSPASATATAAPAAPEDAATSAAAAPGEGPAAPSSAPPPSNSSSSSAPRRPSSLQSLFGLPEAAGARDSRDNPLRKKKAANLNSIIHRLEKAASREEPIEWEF
# UniProt Q9H4E7, sequence (Q9H4E7 whole entry, looked up): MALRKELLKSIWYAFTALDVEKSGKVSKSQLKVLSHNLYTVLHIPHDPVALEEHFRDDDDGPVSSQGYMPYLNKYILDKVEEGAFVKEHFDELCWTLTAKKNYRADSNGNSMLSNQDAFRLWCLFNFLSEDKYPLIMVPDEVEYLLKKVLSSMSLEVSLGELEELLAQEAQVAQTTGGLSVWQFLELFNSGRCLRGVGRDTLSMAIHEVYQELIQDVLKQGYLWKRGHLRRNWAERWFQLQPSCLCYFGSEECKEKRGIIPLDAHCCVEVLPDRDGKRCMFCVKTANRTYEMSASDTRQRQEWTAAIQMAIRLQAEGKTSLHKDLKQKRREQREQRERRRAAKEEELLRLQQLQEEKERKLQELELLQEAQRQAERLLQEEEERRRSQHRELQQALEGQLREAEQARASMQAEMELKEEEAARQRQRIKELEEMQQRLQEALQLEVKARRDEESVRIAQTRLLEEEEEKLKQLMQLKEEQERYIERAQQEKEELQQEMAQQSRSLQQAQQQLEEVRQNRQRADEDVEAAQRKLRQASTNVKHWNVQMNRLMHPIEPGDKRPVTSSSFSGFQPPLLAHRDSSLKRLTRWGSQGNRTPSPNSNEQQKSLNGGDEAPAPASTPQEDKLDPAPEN
# UniProt P68400, sequence (P68400 whole entry, looked up): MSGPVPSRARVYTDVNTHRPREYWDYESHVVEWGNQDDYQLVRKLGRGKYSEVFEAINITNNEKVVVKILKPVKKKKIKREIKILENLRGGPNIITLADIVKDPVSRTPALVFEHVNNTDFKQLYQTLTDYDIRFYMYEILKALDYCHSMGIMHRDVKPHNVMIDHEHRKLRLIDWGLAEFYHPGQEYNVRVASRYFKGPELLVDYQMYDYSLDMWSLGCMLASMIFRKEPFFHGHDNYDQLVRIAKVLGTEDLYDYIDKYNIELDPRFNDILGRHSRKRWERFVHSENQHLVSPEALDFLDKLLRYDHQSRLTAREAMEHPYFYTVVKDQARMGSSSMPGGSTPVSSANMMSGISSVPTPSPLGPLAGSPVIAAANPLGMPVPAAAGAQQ
# UniProt Q99828, sequence (Q99828 whole entry, looked up): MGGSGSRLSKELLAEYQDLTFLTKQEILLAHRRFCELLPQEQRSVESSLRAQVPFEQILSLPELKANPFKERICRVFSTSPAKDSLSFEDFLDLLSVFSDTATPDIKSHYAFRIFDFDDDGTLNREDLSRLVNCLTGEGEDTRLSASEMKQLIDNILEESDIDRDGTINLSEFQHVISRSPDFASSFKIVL
row,Target,log2 fold change
1,DEF6 (UniProt Q9H4E7),-0.061
2,DCTN1 (UniProt Q14203),-0.018
3,CUEDC2 (UniProt Q9H467),0.074
4,CHEK2 (UniProt O96017),-0.02
5,DNAAF5 (UniProt Q86Y56),-0.054
6,CNOT6L (UniProt Q96LI5),-0.014
7,CIB1 (UniProt Q99828),-0.128
8,CLPB isoform 2 (UniProt Q9H078),-0.031
9,CMPK2 (UniProt Q5EBM0),0.008
10,CTPS1 (UniProt P17812),-0.02
11,COG6 (UniProt Q9Y2V7),-0.023
12,CUX1 isoform 3 (UniProt P39880),-0.001
13,DIAPH3 (UniProt Q9NSV4),-0.09
14,CTNND1 isoform 3 (UniProt O60716),-0.021
15,CHML (UniProt P26374),0.011
16,DNM2 (UniProt P50570),-0.01
17,CHORDC1 (UniProt Q9UHD1),0.025

row,Target,log2 fold change
1,CSK (UniProt P41240),-0.039
2,DPM1 (UniProt O60762),-0.01
3,CKAP5 (UniProt Q14008),-0.008
4,DES (UniProt P17661),0
5,DMXL1 (UniProt Q9Y485),0.011
6,DGCR8 (UniProt Q8WYQ5),-0.05
7,CMIP (UniProt Q8IY22),-0.012
8,DDX54 isoform 2 (UniProt Q8TDD1),-0.131
9,COMT (UniProt P21964),-0.007
10,DENND4A isoform 2 (UniProt Q7Z401),-0.02
11,CSNK2A1 (UniProt P68400),-0.004
12,DOCK10 (UniProt Q96BY6),0.053
13,CNOT4 isoform 9 (UniProt O95628),-0.173
14,CYP51A1 (UniProt Q16850),0.028
15,CLCN3 isoform 2 (UniProt P51790),0.033
16,DLG3 isoform 2 (UniProt Q92796),0
17,CNST (UniProt Q6PJW8),0.041

# Compound: CC1=C(SC2=C1C(=N[C@H](C3=NN=C(N32)C)CC(=O)N)C4=CC=C(C=C4)Cl)C
# Experiment: as above
# Procedure, shortened: as §1
row,Target,log2 fold change
1,DEF6 (UniProt Q9H4E7),-0.05
2,DCTN1 (UniProt Q14203),-0.017
3,CUEDC2 (UniProt Q9H467),0.019
4,CHEK2 (UniProt O96017),-0.041
5,DNAAF5 (UniProt Q86Y56),0.038
6,CNOT6L (UniProt Q96LI5),0.017
7,CIB1 (UniProt Q99828),-0.272 (active)
8,CLPB isoform 2 (UniProt Q9H078),-0.012
9,CMPK2 (UniProt Q5EBM0),0.091
10,CTPS1 (UniProt P17812),-0.013
11,COG6 (UniProt Q9Y2V7),0.011
12,CUX1 isoform 3 (UniProt P39880),0.024
13,DIAPH3 (UniProt Q9NSV4),0.017
14,CTNND1 isoform 3 (UniProt O60716),0.035
15,CHML (UniProt P26374),-0.027
16,DNM2 (UniProt P50570),0.038
17,CHORDC1 (UniProt Q9UHD1),0.006

row,Target,log2 fold change
1,CSK (UniProt P41240),-0.049
2,DPM1 (UniProt O60762),0.048
3,CKAP5 (UniProt Q14008),-0.019
4,DES (UniProt P17661),0.05
5,DMXL1 (UniProt Q9Y485),0.01
6,DGCR8 (UniProt Q8WYQ5),0.063
7,CMIP (UniProt Q8IY22),-0.006
8,DDX54 isoform 2 (UniProt Q8TDD1),0.041
9,COMT (UniProt P21964),-0.01
10,DENND4A isoform 2 (UniProt Q7Z401),0.028
11,CSNK2A1 (UniProt P68400),0.012
12,DOCK10 (UniProt Q96BY6),-0.018
13,CNOT4 isoform 9 (UniProt O95628),0.081
14,CYP51A1 (UniProt Q16850),-0.105
15,CLCN3 isoform 2 (UniProt P51790),0.017
16,DLG3 isoform 2 (UniProt Q92796),-0.082
17,CNST (UniProt Q6PJW8),0.019
